Outcome data for 117 compounds are collected here from PubChem BioAssay AID434958 (Southern Research Specialized Biocontainment Screening …, 2010).

Screen size: about 1,200 compounds; about 400 (33%) were called active. The rule behind the calls is not given here. Not all results are given here. Entries with a potency or affinity are not part of this list.

A short description of the assay: mammalian cell cytotoxicity, dose response, cytotoxicity control (AID 434958).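 Note: cells exposed to compound for 72 hours before readout.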 The conditions noted are these: cytotoxicity counter-screen; series mostly up to 40 µM. Background: The purpose of a counterscreen is to sort out artefacts and off-target activity.
On to `COc1ccccc1NC(=O)COc1ccc(CO)cc1Cl`, for which the compound was classed as inactive. For `COc1ccc(NC(=O)COC(=O)Cc2ccc(-c3ccccc3)cc2)c(OC)c1` the value was “inactive”; for `COc1cccc(C(=O)C2CCCN(Cc3ccccn3)C2)c1` (configuration not stated), “inactive”. Turning to `COc1ccc(OC)c2nc(-c3ccc4c(c3)OCO4)ccc12`, the compound was called inactive. Consider `COc1ccc(-c2cc3cc(OC)c(OC)cc3c(C)n2)cc1`, for which the call was inactive. Turning to `CC(=O)c1c(OC(=O)c2cccc(Cl)c2)c2ccccc2n1C`, the result was inactive. Regarding `CCOC(=O)c1ccc(N2CN(C3CCCCC3)CNC2=S)cc1`, the result was inactive. Take `N=C1C(c2nc3ccccc3[nH]2)=C(O)CN1c1ccc(F)cc1`: the call was inactive. In the case of `Cn1c2ccccc2c(=O)c2cc(C#CC3(O)CCCCC3)ccc21` it was “inactive”; in that of `O=C(O)C1CC(=O)N(c2ccc(OCc3ccccc3Cl)cc2)C1` (configuration not stated), “inactive”. In the case of `CSc1ccccc1C(=O)Nc1cccc([N+](=O)[O-])c1C`, the compound was classed as inactive.

As for `Cc1nn(-c2ccccc2)c(N2CCCC2)c1/C=C1\N=C(c2ccc(F)cc2)OC1=O`, the compound was called inactive. For `Cc1cc(C)nc(SCC(=O)Nc2ccccc2[N+](=O)[O-])n1`, the result was inactive. Regarding `Cc1sc2nc(C(C)(C)C)oc(=O)c2c1C`, the compound was classed as inactive.

As to `CC/C(=N\NC(=O)c1ccc(-c2ccccc2)cc1)C12CC3CC(CC(C3)C1)C2`, the outcome was inactive. Turning to `CCCCOc1ccc(C(=O)Oc2cccnc2)cc1`, the outcome was inactive. On to `CN(C)S(=O)(=O)c1ccc(C(=O)OCC2CC2(Cl)Cl)cc1` (configuration not stated), for which the call was inactive. As for `N/C(=N\c1nc2ccccc2o1)NC(=O)c1ccccc1Br`, the compound was classed as inactive. With `CCOC(=O)N1CCN(C(=O)CSc2nnc(COc3ccccc3)o2)CC1`, the compound was classed as inactive. For `O=C1C(Cl)=C(N2CCCCC2)C(=O)N1c1ccccc1` the value was “inactive”; for `CCNC(=S)N/N=C1\C(=O)c2cccc3cccc1c23`, “inactive”; for `O=C(CSc1ncnc2c1cnn2-c1ccccc1)Nc1ccc2c(c1)OCO2`, “inactive”. On to `Fc1ccc(-c2csc(NC(=S)Nc3ccccc3)n2)cc1`, for which the result was inactive. For `O=C(CCC(=O)Nc1ccccc1)NNC(=O)c1ccco1` the value was “inactive”; for `Cc1ccccc1OCC(=O)Nc1ccccc1N1CCOCC1`, “inactive”; for `COc1cccc(NC(=O)C2CC2)c1`, “inactive”. With `Cc1ccc(C)c(NC(=O)c2cc(-c3cccnc3)nc3ccccc23)c1`, the call was inactive. Consider `c1ccc(Nc2ncnc3c2oc2ccccc23)cc1`, for which the compound was called inactive. Turning to `C=CCNC(=S)NC(=O)c1csc([N+](=O)[O-])c1`, the compound was called inactive. In the case of `COC(=O)c1ccc(/C=N\NC(=O)c2ccc(C)cc2Cl)cc1` it was “inactive”; in that of `CC1CCN(CCOc2ccc(OCc3ccccc3)cc2)CC1`, “inactive”.

For `Cc1ccc(S(=O)(=O)NCCCCCC(=O)Nc2ccccn2)cc1`, the compound was called inactive.

Take `Cn1c(O)c(/C=C2/C=CC=N2)c(=O)[nH]c1=O`: the result was inactive. In the case of `COc1ccc(NC(=O)c2cc(C)nc3ccccc23)c(OC)c1` it was “inactive”. As to `Cc1cc(C)c(C)c(S(=O)(=O)N2C(=S)NC(=O)C2CC(C)C)c1C` (configuration not stated), the outcome was inactive. For the compound `CC(=O)c1ccc(OC(=O)N(c2ccccc2)c2ccccc2)cc1`, the result was inactive. As for `CN(C)C1=C(Cl)C(=O)N(c2ccc(Cl)c(Cl)c2)C1=O`, the result was inactive. For `CCCCOc1ccccc1NC(=O)c1ccco1`, the result was inactive. In the case of `O=c1c2c3n(c(=S)nc2[nH]n1-c1ccccc1)CCCCC3` it was “inactive”; in that of `CCN(CC(=O)Nc1ccc2c(c1)OCCO2)C(=O)c1ccc([N+](=O)[O-])s1`, “inactive”.

`Cc1cc(/C=N/NC(=O)CC#N)c(C)n1-c1ccc([N+](=O)[O-])cc1`: the call was inactive. Regarding `COc1ccc(NCC(=O)N/N=C/C(C)c2ccccc2)cc1` (configuration not stated), the call was inactive.

As for `COc1ccc(N2C(=O)NC(=O)/C(=C\c3ccc([N+](=O)[O-])s3)C2=O)cc1`, the call was inactive.

On to `CCCc1cc(C(=O)OCC(=O)N2CCN(c3ccc(OC)cc3)CC2)sc1C`, for which the call was inactive. Turning to `COc1cc(C(=O)NNC(=O)c2cc(-c3ccccc3)n[nH]2)cc(OC)c1C`, the outcome was inactive. As for `COc1ccc(C2c3c(C)nn(-c4ccccc4)c3NC(=O)N2c2ccccc2)cc1` (configuration not stated), the compound was called inactive. In the case of `CCOC(=O)C1CSC(CC(=O)Nc2ccc(Cl)c(Cl)c2)C(=O)N1` (configuration not stated) it was “inactive”; in that of `CCOC(=O)C1CCN(c2ccc(C(N)=O)cc2[N+](=O)[O-])CC1`, “inactive”. In the case of `CCCCC(=O)NC(=S)Nc1ccc(NC(=O)C(C)C)c(OC)c1`, the call was inactive. For `O=C1C(Cl)=C(N2CCCCCC2)C(=O)N1c1ccc(Br)cc1`, the compound was called inactive. On to `CCOCC(=O)Nc1cc(C(F)(F)F)ccc1Oc1cccc(Br)c1`, for which the compound was classed as inactive. In the case of `COc1cc(OC)c(C(=O)Nc2cccc3ccccc23)cc1OC`, the compound was classed as inactive. In the case of `C/C(=N\OCC(=O)Nc1nc2ccccc2s1)c1ccccc1`, the compound was classed as inactive.

As for `CCCCNC(=O)c1onc(CSc2ccc(OC)cc2)c1C(=O)O`, the call was inactive. In the case of `COC(=O)c1c(NC(=O)C2c3ccccc3Oc3ccccc32)sc(C)c1C` it was “inactive”; in that of `COc1ccc(OC)c(NC(=O)c2ccccc2SC)c1`, “inactive”; in that of `COc1ccc(Cl)cc1NC(=O)C/C(C)=N/NC(=O)CC#N`, “inactive”. Consider `O=C(CCSc1ccccc1)Nc1nc2c(s1)CCCC2`, for which the compound was classed as inactive.

As for `CCOC(=O)C(=CNc1ccc2c(c1)c1ccccc1n2CC)C(=O)OCC`, the compound was classed as inactive. For `Cc1cc(C)cc(SCc2noc(C(=O)NC(C)C)c2C(=O)O)c1` the value was “inactive”; for `COc1ccccc1C(=O)Nc1ccc2c3c(cccc13)CC2`, “inactive”; for `CCOC(=O)CNC(=O)/C(=C\c1ccc(F)cc1)NC(=O)c1ccccc1`, “inactive”. In the case of `CC(/C=N/NC(=O)c1cc(C(C)(C)C)[nH]n1)=C\c1ccccc1` it was “inactive”; in that of `C/C(CC(=O)NCc1ccco1)=N\NC(=O)CC#N`, “inactive”. Consider `COc1ccc(/C(O)=C/C(=O)C(=O)NNC(=O)C(O)(c2ccccc2)c2ccccc2)cc1`, for which the compound was classed as inactive. For `CCOC(=O)c1cc(-c2ccccc2)sc1NC(=O)C(C)N1C(=O)NC(C)(c2ccc(Cl)cc2)C1=O` (configuration not stated) the value was “inactive”; for `Cc1ccc(C)c(CSc2nnc(C)c(=O)n2N)c1`, “inactive”; for `O=C(/C=C/c1cc(Br)ccc1F)OCC(=O)N1CCCC1`, “inactive”. In the case of `CCc1cc(C(=O)O)c(NC(=O)/C=C/c2ccc(OC)cc2)s1` it was “inactive”; in that of `CC(C)Oc1ccc(N2CC(C(=O)Nc3ccccc3F)CC2=O)cc1` (configuration not stated), “inactive”. Take `CSc1nnc(-c2ccc(NC(N)=S)cc2)o1`: the compound was called inactive. Regarding `Cc1ccc(S(=O)(=O)N[C@H](C(=O)OCn2nnc3ccccc3c2=O)C(C)C)cc1`, the compound was classed as inactive. For `O=C(CNC(=O)c1ccc(Br)cc1)NCC(=O)OCc1ccc(Cl)cc1` the value was “inactive”; for `O=C(CSC1CS(=O)(=O)c2cc([N+](=O)[O-])ccc21)NNC(=O)c1ccccc1` (configuration not stated), “inactive”.

As for `O=C1O/C(=C/c2ccccc2)N=C1c1ccccc1`, the result was inactive.

`NNC(=S)Nc1ccc(C(F)(F)F)cc1Cl`: the compound was classed as inactive. In the case of `CCCOc1ccc(C2Nc3cccc4cccc(c34)N2)cc1` it was “inactive”; in that of `Cc1cccc(NC(=O)c2cc3ccccc3c(=O)o2)n1`, “inactive”. On to `O=C(CCSc1nnc(-c2ccncc2)o1)Nc1ccccc1Cl`, for which the outcome was inactive. For `COc1ccccc1/C=N/NC(=S)Nc1cccnc1` the value was “inactive”. Turning to `O=C(CSc1ncn[nH]1)Nc1cccc2ccccc12`, the outcome was inactive. As for `COC(=O)c1ccccc1NC(=O)CSCC(=O)Nc1ccc(F)cc1`, the call was inactive. With `COc1cccc(/C=N/NC(N)=S)c1OS(=O)(=O)c1ccccc1`, the result was inactive.

Turning to `COc1cccc(/C=N/Nc2nc(N3CCCC3)nc(N3CCCC3)n2)c1O`, the compound was classed as inactive. On to `Cc1ccc(N=Cc2c(O)ccc3ccccc23)cc1F`, for which the result was inactive.

As for `CONC(=O)c1cc(OCC(F)(F)F)ccc1OCC(F)(F)F`, the compound was called inactive.

Take `COC(=O)c1cccc(NC(=S)NCCC2=CCCCC2)c1`: the compound was called inactive. Regarding `O=C(NCC1COc2ccccc2O1)C1CCC(CNc2c(N3CCCCC3)c(=O)c2=O)CC1` (configuration not stated), the compound was called inactive. As to `Cc1ccc(-n2ncc(-c3nnc(SCC(=O)NC4CCCC4)o3)c2N)cc1C`, the result was inactive. On to `COc1cc(C(F)(F)F)nc2ccc(C#CCOC(=O)Nc3ccccc3)cc12`, for which the outcome was inactive. Turning to `O=C(CN1CCC(O)(c2ccc3c(c2)OCO3)CC1)OC1CCCCC1`, the result was inactive. Regarding `COc1ccc2nc(NC(=O)c3ccc(Br)s3)sc2c1`, the call was inactive. Consider `COc1ccc(C(=O)Nc2nc3ccc(OC)cc3s2)cc1`, for which the outcome was inactive. For the compound `O=C(COC(=O)c1ccc([N+](=O)[O-])s1)NCc1ccc(F)cc1`, the call was inactive.

With `CCOc1ccc(NC(=S)Nc2cccnc2)cc1`, the compound was classed as inactive. On to `Cc1c(C(=O)Nc2cccnc2)oc2ccc(Br)cc12`, for which the compound was called inactive.

Consider `COc1cc(NC(=O)C2CCCCC2)c(OC)cc1NC(=O)CN1CCCCC1`, for which the result was inactive. For the compound `Cc1ccc(S(=O)(=O)NCCCCCC(=O)Nc2nccs2)cc1`, the call was inactive. As for `Cc1nnc(SCc2ccc(C(=O)Nc3cc(Cl)ccc3C)cc2)s1`, the call was inactive. For `CCc1ccc2nc(/N=C(\N)NC(=O)c3ccccc3)nc(C)c2c1` the value was “inactive”; for `COc1ccc(C(=O)Nc2ccc(C(=O)OCC(=O)c3ccccc3)cc2)cc1`, “inactive”.

Turning to `O=S1(=O)CCO[C@H]2Cc3ccccc3[C@H]2N1Cc1ccc(Cl)cc1`, the compound was called inactive. On to `Cc1ccc(SCCNC(=O)c2ccc(C)c([N+](=O)[O-])c2)cc1`, for which the compound was called inactive. Consider `Cc1ccc(NC(=O)O/N=C/c2c(C)nn(C(C)(C)C)c2C)cc1Cl`, for which the outcome was inactive. For the compound `COc1ccc(-c2csc(NC(=O)c3c(C)noc3C)n2)cc1`, the compound was called inactive. As to `O=C1CCNc2c(Cl)cccc21`, the call was inactive. `Cc1ccc(NC(=O)CSc2nnc([C@@H]3CCCN3C(=O)OC(C)(C)C)o2)c(C)c1`: the compound was classed as inactive.

As to `CCCCCNCc1cccc(Br)c1`, the compound was called inactive. Take `O=C1C2CCN(CC2)C1Cc1ccc(OCCOc2ccccc2)cc1` (configuration not stated): the call was inactive. Regarding `Nc1ccc(C(=O)O)c(O)c1`, the outcome was inactive. On to `COc1ccc(C(=O)NC(=S)Nc2ccc(S(=O)(=O)Nc3cc(C)on3)cc2)cc1OC`, for which the call was inactive.

As for `Cc1nn(C)c(C(=O)NC(=S)Nc2ccccc2Br)c1Cl`, the result was inactive.

For `Cc1cc(C(=O)Nc2nnc(-c3ccccc3)s2)no1`, the result was inactive. As for `CCOc1ccc(-c2nnc(-c3cccs3)o2)cc1OCC`, the call was inactive. On to `CC(=O)c1c(C)[nH]c(C(=O)OCC(=O)Nc2nnc(-c3ccccc3)o2)c1C`, for which the outcome was inactive. Turning to `Cc1ccc(NC(=O)CCS(=O)(=O)c2cccc3nonc23)cc1`, the compound was called inactive. For the compound `O=C(Nc1ccc(F)cc1)c1sc2cc(C(F)(F)F)cnc2c1-c1cccs1`, the outcome was inactive.
